Calb FLC: C. albicans growth inhibition with fluconazole, primary screen, CaCi-2 strain, Alamar Blue fluorescence | 0.57% of 300,000 active | growth inhibition, % (test concentration not listed) | C. albicans CaCi-2 (fluconazole-resistant clinical isolate) + fluconazole, 48 h;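 active means growth inhibition above about 58% in most replicates, limit read from the data, passing the limit was not always enough; inconclusive means exactly half the replicates above a set limit; inactive means most replicates below a set limit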;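 further: all wells also contain fluconazole at 8 µg/ml as a sub-toxic cotreatment; 0% = median of DMSO wells and 100% = median of geldanamycin control wells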
Mdm2-MdmX inh: inhibitors of human Mdm2-MdmX association, primary screen, cell-based, luminescence, split luciferase, SaOS-2, uHTS. inhibition, % at 8 µM. SaOS-2 split-luciferase Mdm2/MdmX complementation. Protein Mdm4 (Homo sapiens) + E3 ubiquitin-protein ligase Mdm2 (Homo sapiens), …. AID 485346, 2010. 3% of 330,000 active;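 active means inhibition of at least 50% at 8 µM in the primary screen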
Target sequence (O15151 whole entry, looked up): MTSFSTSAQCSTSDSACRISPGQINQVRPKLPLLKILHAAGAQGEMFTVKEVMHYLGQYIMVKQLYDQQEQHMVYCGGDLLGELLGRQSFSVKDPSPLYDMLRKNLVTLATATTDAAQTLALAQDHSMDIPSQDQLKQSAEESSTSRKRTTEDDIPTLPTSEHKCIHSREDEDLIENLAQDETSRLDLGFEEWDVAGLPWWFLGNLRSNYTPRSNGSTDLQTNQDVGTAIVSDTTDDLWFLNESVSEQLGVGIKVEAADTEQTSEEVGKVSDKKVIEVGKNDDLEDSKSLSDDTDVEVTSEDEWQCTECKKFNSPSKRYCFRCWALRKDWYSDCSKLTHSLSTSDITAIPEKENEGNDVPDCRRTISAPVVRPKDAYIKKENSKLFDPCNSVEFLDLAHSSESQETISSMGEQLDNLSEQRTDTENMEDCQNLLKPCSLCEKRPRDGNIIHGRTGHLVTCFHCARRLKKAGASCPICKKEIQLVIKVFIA
Target sequence (Q00987 whole entry, looked up): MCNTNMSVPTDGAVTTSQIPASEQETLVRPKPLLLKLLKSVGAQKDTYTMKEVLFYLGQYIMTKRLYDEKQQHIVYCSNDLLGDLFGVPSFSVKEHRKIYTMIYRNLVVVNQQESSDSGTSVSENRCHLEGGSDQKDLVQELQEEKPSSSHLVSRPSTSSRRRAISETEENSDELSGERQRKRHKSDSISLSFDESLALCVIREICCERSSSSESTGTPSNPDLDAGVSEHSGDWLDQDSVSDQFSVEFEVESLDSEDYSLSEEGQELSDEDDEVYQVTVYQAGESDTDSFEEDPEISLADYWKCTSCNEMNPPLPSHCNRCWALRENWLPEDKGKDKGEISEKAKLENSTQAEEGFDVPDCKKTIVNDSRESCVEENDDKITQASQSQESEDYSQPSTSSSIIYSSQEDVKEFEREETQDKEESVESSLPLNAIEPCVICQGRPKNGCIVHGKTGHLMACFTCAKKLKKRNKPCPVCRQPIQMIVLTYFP
MPTP inh: mitochondrial permeability transition pore inhibitors, primary screen, biochemical, isolated mouse mitochondria, absorbance; Ca2+ swelling absorbance, 30 min; inhibition, % at 10 µM; 1.4% of 360,000 active; AID 602449, 2012;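 active means inhibition of 50% or more, scaled per plate between neutral and stimulator controls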;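 further: 0% = DMSO wells given calcium and 100% = 1 mM EGTA wells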
Beta cell apopt: inhibitors of cytokine-induced beta cell apoptosis, primary screen, luminescence; INS-1E cytokine-induced death, ATP luminescence, 48 h; percent of positive-control rescue, neutral wells zero; protection from apoptosis, % (concentration not given with the values); 0.8% of 300,000 active; AID 435005, 2010;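 active means Every replicate reaches about 75%, or at least half do and their mean reaches it too, limit read from the data; inconclusive means At least half of replicates reach the limit but their mean does not; inactive means Under half of replicates reach the limit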;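 further: 0% = cytokine-treated negative control wells and 100% = positive control rescue; higher means more ATP so stronger rescue from cytokine killing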
CSC inhib: cancer stem cell viability inhibitors, primary screen, luminescence | cancer stem cell-like cells viability | inhibition, % at 7.5 µM | 1.1% of 300,000 active; in the data active means inhibition above about 75%; inconclusive means no clear call, values can overlap the other calls; tested in HMLE shEcad cells
MPTP counter: fluorescence retest of MPTP screen hits in isolated mitochondria, single concentration | membrane potential, Rhodamine 123 fluorescence | 78% of 5,000 active | inhibition, % at 10 µM | AID 624504, 2012 | shares compounds with MPTP inh; in the data active means inhibition above about 22%;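 further: 0% = DMSO vehicle and 100% = positive control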
MPTP swell DR: mitochondrial permeability transition pore inhibitors, dose response, biochemical, absorbance, uHTS hits. shares compounds with MPTP inh. isolated mitochondria swelling. IC50, µM. 58% of 780 active. AID 651561, 2012; in the data active means IC50 below about 20 µM
MPTP cs DR: fluorescent counter-screen in isolated mitochondria, dose response, counter-screen for MPTP inhibitor project, biochemical, fluorescence, uHTS hits. isolated mitochondria counterscreen, fluorescence read-out. AID 651564, 2012. shares compounds with MPTP inh. 49% of 780 active. IC50, µM; in the data active means IC50 below about 80 µM
The depositor's hits bear a star; i = inactive; ? = inconclusive; . = not tested or not shown; ! = a repeat was not active. An excerpt weighted towards active compounds, which were near 4.8% of everything screened.

SMILES	Calb FLC	Mdm2-MdmX inh	MPTP inh	Beta cell apopt	CSC inhib	MPTP counter	others
COc1ccccc1C(=O)NCCC(=O)NCCC12CC3CC(CC(C3)C1)C2	-35	8	0	0	-3	.
O=C(CCN1C(=O)/C(=C\c2ccccc2)SC1=S)NNC(=O)c1cccnc1	-29	-2	80*	8	-1	70*
Cc1cc(NC(=O)CCC(=O)N(CC(=O)NCC2CCCO2)c2ccc(C)c(C)c2)no1 (stereo not given)	-3	-6	1	-2	-4	.
COc1ccc(C(=O)N2CCC(C)(C(=O)O)C2)cc1OC (stereo not given)	.	.	0	.	.	.
CCOC(=O)c1ccc(NC(=O)Nc2ccc3c4c(cccc24)C(=O)N3CC)cc1	-3	4	95*	24	20	33*
C[C@]12c3[nH]c4ccc(Cl)cc4c3CCN1C(=O)[C@@H](CC(=O)NCCC1=CCCCC1)C[C@@H]2C(=O)N1CCOCC1	.	35	0	.	.	.
CC(C)CC(=O)NC(Nc1ccc([N+](=O)[O-])cc1)C(Cl)(Cl)Cl (stereo not given)	-2	11	90*	-7	11	96*
OCCN1CCN(C(=S)Nc2cccc(C(F)(F)F)c2)CC1	-3	-8	94*!	-1	0	82*
CCOC(=O)c1ccc(NC(=S)NCc2ccc(F)cc2)cc1	-2	-7	88*	-6	-11	82*
COC(=O)c1c(NC(=O)Cc2ccccc2)sc2c1CC(C)(C)NC2(C)C	25	22	74*	-7	-6	-3	MPTP swell DR=i;MPTP cs DR=>80
CCCOc1ccc(C(C(=O)OCCN(CC)CC)c2ccccc2)cc1 (stereo not given)	8	21	82*	2	-12	-1	MPTP swell DR=i;MPTP cs DR=73*
CC(=O)NC(NC(=S)Nc1ccc(S(N)(=O)=O)cc1)C(Cl)(Cl)Cl (stereo not given)	1	-4	2	-6	-8	.
CCOC(=O)c1c(C)[nH]c(C(=O)OCC(=O)NCc2ccc(OC)c(OC)c2)c1C	.	3	1	3	8	.
O=C(Nc1cccc(F)c1)c1c(F)c(F)c(F)c(F)c1F	2	11	65*	3	12	81*
Cc1cccc(N2CCN(C(=O)COc3cc(=O)n(C)c4ccccc34)CC2)c1C	-1	14	8	-7	-13	.
CN(C)CCN1CCN(C2CN(Cc3ccc([N+](=O)[O-])cc3)S(=O)(=O)C2)CC1 (stereo not given)	.	.	0	.	.	.
Cc1csc2ncnc(NNC(=O)c3ccc(Cl)cc3)c12	-6	22	55*	32	2	39*
COc1cc(C(O)c2nc(-c3cc4ccccc4o3)cs2)ccc1F (stereo not given)	.	.	59*	.	.	80*
CC(C)(C)C1CCC2(CC1)C(C#N)=C(SCC(=O)NC1CCCCC1)NC(=O)C2C#N (stereo not given)	?	33	79*	107*	?	88*
Cc1cccc(C)c1NC(=O)C(c1cccc2ccccc12)n1c(=O)c(-c2cc3ccccc3[nH]2)nc2ccccc21 (stereo not given)	.	.	2	.	.	.
CCCCCc1c2c(cc(O)c1C(=O)O)OC(=O)c1c(cc(OC)cc1C(=O)CCCC)O2	-4	-7	90*	-3	0	28*
N#C/C(=N\Nc1ccc(S(=O)(=O)N2CCc3ccccc32)cc1)C(N)=S	-8	26	99*	24	3	67*
Cc1cc(C)cc(C(=O)N(NC(=O)Nc2ccc(Cl)cc2)C(C)(C)C)c1	-4	28	97*	5	-4	98*
N/C(=N\OC(=O)c1ccc(Cl)cc1[N+](=O)[O-])c1ccccn1	12	-78	0	5	-2	.
CCOc1ccc(/C=C2\C(=O)c3ccccc3OC2c2ccccc2)cc1 (stereo not given)	?	34	1	8	72	.
SMILES	Calb FLC	Mdm2-MdmX inh	MPTP inh	Beta cell apopt	CSC inhib	MPTP counter	others
COCCNC(=O)C(OC(=O)c1ccco1)c1ccc(OC)cc1 (stereo not given)	.	.	-1	.	.	.
CCCn1c(=N)n(CC(O)c2ccc(C)cc2)c2ccccc21 (stereo not given)	-36	2	2	-4	-4	.
Cn1c2c(c(=O)n(C)c1=O)C(c1ccc(C(F)(F)F)cc1)CC(=O)N2 (stereo not given)	-8	-14	-2	6	3	.
O=C1NC[C@@H](CCCCN2C[C@H](Cc3ccc(O)cc3)N(CCC3CCCCC3)C(=O)C2=O)N(CCC2CCCCC2)C1=O	.	.	-4	.	.	.
CCCCCC[n+]1ccccc1/C=C/c1ccc(N(C)C)cc1	.	.	58*	.	.	103*
CCOC(=O)C1=CCN(S(=O)(=O)c2ccccc2C)C1c1ccc(F)cc1 (stereo not given)	.	.	0	.	.	.
CCOC(=O)c1cnc2ccc(OCC)cc2c1NCc1ccccc1OC	8	42	85*	23	76*	99*
CC(C)c1ccc(NC(=O)NCc2ccc(F)cc2)cc1	-18	4	61*	-4	-5	86*
Cc1ccc(F)c(S(=O)(=O)NC(=O)C2(C)CCN2C(=O)Cc2cccc3ccccc23)c1 (stereo not given)	.	.	1	.	.	.
O=C(Nc1ccc(Oc2ccccc2)cc1)C1CCN(c2c3c(nc4ncnn24)CCC3)CC1	23	37	67*	58	4	76*
COc1ccc(Cl)cc1NC(=O)c1cc(-c2ccccc2O)n[nH]1	6	9	21	18	18	.
CCc1nc2c(OCCC3CCCCC3)cccn2c1N(C)C(=O)c1ccc(C)cc1	.	.	-3	.	.	.
CC1=C(C(=O)N(C(C)C)C(C)C)CC(CC(=O)NC(c2ccccc2)c2ccccc2)C(=O)N1Cc1ccc(C(C)(C)C)cc1 (stereo not given)	.	.	0	.	.	.
N#Cc1c(-c2ccc(Cl)cc2)n(O)c2ccccc12	.	.	96*	.	.	100*
CN(C)c1ccc(-c2ccnc3c2CC(C)(C(=O)NCc2cccc(Cl)c2)O3)cc1 (stereo not given)	.	.	0	.	.	.
Cc1cc(Cl)c(S(=O)(=O)N2CCCCCC2)cc1OCC(=O)NC1CCCCC1	-12	32	37	62	14	.
COC(=O)c1ccc(C2N=C(c3cccs3)CC(c3ccccc3O)N2)cc1 (stereo not given)	3	38	52*	21	56	88*
CC1(C(=O)NS(=O)(=O)c2ccc(Cl)s2)CCN1C(=O)C1(c2ccc(Cl)cc2)CCC1 (stereo not given)	.	.	2	.	.	.
COC(=O)c1ccc(NC(=S)NCCc2ccccc2C)cc1	5	11	100*	-7	-8	83*
CCCNC(=O)N1C[C@H](O)COC[C@H]2O[C@@H](CC(=O)N[C@@H]3CCN(Cc4ccccc4)C3)CC[C@@H]21	.	.	1	.	.	.
